Data reported in PubChem BioAssay (Tox21).
Records with an inconclusive call do not appear. Where a call stands in place of a potency, no number is given. The source made the active and inactive calls. Calls come from the whole dose curve; as a rule, active = well fitted cell-killing curve with a large enough effect in the repeat runs (not every such curve was filed as active); inconclusive = weak or mixed curves, or effect the other way; inactive = no such curve, though single readings can be large or run the other way.

test: qHTS assay to identify small molecule antagonists of the farnesoid-X-receptor (FXR) signaling pathway - cell viability counter screen (AID 743221); details: FXR-bla HEK293T viability, CellTiter-Glo luminescence, 16 h; series mostly up to 62.6 µM; activity change, negative = cytotoxicity: at the top concentration; note: nearly all actives have a fitted effect of over 50% in size
Description: National Center for Advancing Translational Sciences [NCATS]
NIH Chemical Genomics Center [NCGC]
U.S. Environmental Protection Agency [EPA]
National Institutes of Environmental Health Sciences [NIEHS]
National Toxicology Program [NTP]
U.S. Food and Drug Administration [FDA]
The farnesoid-X-receptor (FXR), a nuclear hormone receptor, is highly expressed in liver, intestine, kidney and adrenal cortex. Natural ligands of FXR are the bile acids (Cholic acid, Chenodeoxy cholic acid etc). FXR is an important regulator of diverse metabolic pathways, including the bile acid homeostasis, lipid and glucose metabolisms. FXR regulates the expression of target genes by binding either as a monomer or as a heterodimer with the retinoid X receptor (RXR). Numerous studies have reported that FXR exerts protective function during cholestasis, diabetes, liver regeneration, and cancer. To identify compounds that inhibit FXR signaling, GeneBLAzer FXR-UAS-bla HEK 293T cell line (Invitrogen, Carlsbad, CA) containing a beta-lactamase reporter gene under the control of a UAS response element was used to screen the Tox21 10K compound library. The cytotoxicity of the Tox21 compound library against the FXR-bla cell line was tested in parallel by measuring the cell viability using CellTiter-Glo assay in the same wells.
Tox21 Assay Protocol Summary:
FXR-bla cells were dispensed at 5000 cells/5uL/well in 1536-well black wall/clear bottom plates using a Multidrop Combi (Thermo Fisher Scientific, Waltham, MA) dispenser. After the assay plates were incubated at 37 C and 5% CO2 for 5 h, 23 nL of compounds dissolved in DMSO, positive controls or DMSO only was transferred to the assay plate by a Pintool station (Kalypsys, San Diego, CA), followed by addition of 1 uL Chenodeoxycholic acid (50 uM, final concentration in the wells). The assay plates were incubated at 37C for 16 h. After 1 uL of LiveBLAzerTM B/G FRET substrate was added using a Bioraptr Flying Reagent Dispenser (FRD) workstation (Beckman Coulter, Indianapolis, IN), the plates were incubated at room temperature for 2 h, and fluorescence intensity was measured by an Envision plate reader (PerkinElmer, Shelton, CT). For cell viability readout that measures cytotoxicity, 4uL/well of CellTiter-Glo reagent was added into the assay plates using a Bioraptr FRD. After 30 min incubation at room temperature, the luminescence intensity in the plates was measured using a ViewLux plate reader (PerkinElmer).
Potency is the fitted concentration of half-maximal effect.

Structure (SMILES)	Potency	activity change, negative = cytotoxicity
Nc1ccc(Nc2ccccc2)cc1	inactive	
C#C[C@]1(O)CC[C@H]2[C@@H]3CCc4cc(OC)ccc4[C@H]3CC[C@@]21C	inactive	
CCCCOCCOCCO	inactive	
OC(CCl)CCl	inactive	
Cc1cccc([N+](=O)[O-])c1C	inactive	
CCOC(=O)C(C#N)=C(c1ccccc1)c1ccccc1	inactive	
CC(C)(C)NC(=O)[C@H]1CC[C@H]2[C@@H]3CC[C@H]4NC(=O)C=C[C@]4(C)[C@H]3CC[C@]12C	inactive	
CCOCCOCCO	inactive	
Nc1ccccc1N	inactive	
O=Cc1ccccc1O	inactive	
COc1ccc(OC)c(C(O)CNC(=O)CN)c1 (stereo not given)	inactive	
CCCC(=O)O	inactive	
COc1c(Cl)c(Cl)c(Cl)c(Cl)c1Cl	inactive	
COC(=O)CCC(=O)OC	inactive	
C=C(C)C(=O)OCCOC(=O)C(=C)C	inactive	
CN(C)CCN(Cc1cccs1)c1ccccn1	inactive	
COC(=O)Nc1nc2ccc(S(=O)c3ccccc3)cc2[nH]1 (stereo not given)	inactive	
CCCCCCCCCCCO		-12% [at 81.1 µM] (inactive)
c1cc(N(CC2CO2)CC2CO2)ccc1OCC1CO1 (stereo not given)		19.7% (inactive)
OC1CCCCCCCCCCC1	inactive	

Structure (SMILES)	Potency	activity change, negative = cytotoxicity
C/C=C/C(=O)O	inactive	
O=C(Nc1ccc([N+](=O)[O-])cc1Cl)c1cc(Cl)ccc1O	3.26 µM (active)	
O=[N+]([O-])c1ccc2c(c1)Cc1ccccc1-2	inactive	
O=CCCCC=O	inactive	
O=C(c1ccccc1)c1ccccc1O	inactive	
c1ccc2c(c1)c1cccc3ccc4cccc2c4c31	inactive	
CNCCCC12CCC(c3ccccc31)c1ccccc12	38.9 µM (active)	
COc1cccc2c1C(=O)c1c(O)c3c(c(O)c1C2=O)C[C@@](O)(C(=O)CO)C[C@@H]3O[C@H]1C[C@H](N)[C@H](O)[C@H](C)O1	inactive	
Nc1ncn([C@@H]2O[C@H](CO)[C@@H](O)[C@H]2O)c(=O)n1	inactive	
CC(C)CC(C)(O)C#CC(C)(O)CC(C)C (stereo not given)	inactive	
O=P(O)(O)O	inactive	
COC(=O)c1ccccc1	inactive	
CC(C)OC=O	inactive	
CN(C)C(=N)N=C(N)N	inactive	
CC(=O)c1ccccn1	inactive	
CC(C)OC(=O)C(C)(C)Oc1ccc(C(=O)c2ccc(Cl)cc2)cc1	inactive	
c1ccc2cc(Nc3ccc(Nc4ccc5ccccc5c4)cc3)ccc2c1	inactive	
OCCO	inactive	
Brc1cc(Oc2cc(Br)c(Br)c(Br)c2Br)c(Br)c(Br)c1Br		3.96% (inactive)
O=C(COc1ccc(Cl)cc1)N1CCN(Cc2ccc3c(c2)OCO3)CC1		-17.1% (inactive)
